The record followed here is PubChem BioAssay (EPA / NIEHS).

The nature of assay [1]: TOX21_p53_BLA_p2_viability: Viability Assessment in the Tox21 HCT-116 p53 Agonism Beta-lactamase Assay, Phase 2 (AID 2283591).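 Also: compound exposure lasted 16 h at 37 °C; actives lower the ATP signal meaning cytotoxicity.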 Put shortly:
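HCT116 p53-bla cells, 4000/well, dosed after 5 h plating (217-fold dilution of DMSO stocks) and incubated 16 h at 37C. Viability taken as cellular ATP by CellTiter-Glo luminescence after 30 min RT; signal loss marks cytotoxicity.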

The target of assay [2] is Cellular tumor antigen p53 (Homo sapiens) (UniProt P04637). Kind of assay: TOX21_p53_BLA_p2_ratio: Tox21 HCT-116 p53 Agonism Beta-lactamase Assay, Ratio, Phase 2 (AID 2283592). Put shortly: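 HCT-116 cells with p53-responsive beta-lactamase reporter, 4000 cells/well, preincubated 5 h, then compound in DMSO (217-fold dilution) for 16 h at 37C. CCF4-AM substrate 2 h at room temperature; 460/530 nm emission ratio fitted upward versus DMSO.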

The target is the same in assay [3]. The assay is described as follows: TOX21_p53_BLA_p3_ratio: Tox21 HCT-116 p53 Agonism Beta-lactamase Assay, Ratio, Phase 3 (AID 2283596). The method in brief:
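HCT116 p53-bla cells (4000/well) given compound in DMSO (217-fold dilution) after 5 h, incubated 16 h at 37C. CCF4-AM substrate 2 h at room temperature; 460/530 nm emission ratio, gain fitted against DMSO.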

Assay [4] in a line: TOX21_p53_BLA_p4_viability: Viability Assessment in the Tox21 HCT-116 p53 Agonism Beta-lactamase Assay, Phase 4 (AID 2283597).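 Also: hits lower the luminescence signal meaning cytotoxicity.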 The method in brief:
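HCT-116 p53-bla cells, 4000/well, dosed after 5 h attachment and incubated 16 h at 37 °C, 5% CO2. Viability from CellTiter-Glo ATP luminescence after 30 min at room temperature, taken after the beta-lactamase read; loss of signal indicates cytotoxicity.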

The target of assay [5] is Cellular tumor antigen p53 (Homo sapiens) (UniProt P04637). Kind of assay: TOX21_p53_BLA_p5_ratio: Tox21 HCT-116 p53 Agonism Beta-lactamase Assay, Ratio, Phase 5 (AID 2283599). The method in brief: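 HCT-116 p53-bla cells (4000/well) plated 5 h, dosed with compound (217-fold DMSO dilution) for 16 h at 37 C; CCF4-AM substrate 2 h at room temperature. Activity is the 460/530 nm emission ratio (405 nm excitation), fitted in gain-of-signal direction versus DMSO.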

Assay [6] can be described thus: TOX21_p53_BLA_p5_viability: Viability Assessment in the Tox21 HCT-116 p53 Agonism Beta-lactamase Assay, Phase 5 (AID 2283600). The method in brief: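 HCT-116 p53 beta-lactamase reporter cells, 4000/well, were exposed to compound (pin transfer, 217-fold dilution) for 16 hours at 37C. Cellular ATP was read by CellTiter-Glo luminescence after 30 min at room temperature.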

Assay [7] concerns the target Cellular tumor antigen p53 (Homo sapiens) (UniProt P04637). Kind of assay: TOX21_p53_BLA_p4_ratio: Tox21 HCT-116 p53 Agonism Beta-lactamase Assay, Ratio, Phase 4 (AID 2283601). The method in brief:
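HCT-116 p53 beta-lactamase reporter cells (4000/well) preincubated 5 h, then compound (217-fold dilution of DMSO stock) for 16 h at 37C. CCF4-AM substrate added 2 h at room temperature; 460/530 nm emission ratio fitted upward versus DMSO.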

Assay [8] can be described thus: TOX21_p53_BLA_p3_viability: Viability Assessment in the Tox21 HCT-116 p53 Agonism Beta-lactamase Assay, Phase 3 (AID 2283593).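 Also: cells exposed to compound for 16 h before reading.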 Put shortly:
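HCT116 cells, 4000/well, dosed 5 h after plating by pin transfer (217-fold dilution from DMSO stock) and incubated 16 h at 37C, 5% CO2. Viability read as ATP luminescence with CellTiter-Glo after 30 min at room temperature.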

The nature of assay [9]: ATG_XTT_Cytotoxicity: Cytotoxicity Assessment in the Attagene TRANS-FACTORIAL HepG2 Assay (AID 2283584). The method in brief:
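HepG2 cells transiently transfected with GAL4-UAS multiple reporter units, dosed 24 h; cytotoxicity read by XTT as loss of signal versus DMSO baseline.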

Assay [10] is described as follows: CCTE_Simmons_CellTiterGLO_HEK293T: Viability Assessment in CCTE's Assays for Thyroperoxidase (TPO) Inhibition, Simmons Lab (AID 2283665). The method in brief: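 HEK293T, 10 000 cells/well, DMEM + 1% FBS; 8-pt titration 5 nM–87.5 uM [final], 0.5% DMSO; 24 hr, 37C, 5% CO2; CellTiter-Glo luminescence; n=3 biological replicates.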

The structures appear in SMILES notation. Several values for one entry are separate records, joined by “and”; a condition that tells them apart may be missing. Equal values may be shown once. Inconclusive results are not listed. Some compounds were tested as several samples or in several runs, with calls that do not always agree. Activity calls are given as the source filed them. The calls were made as follows: active = hit-call score of the fitted dose curve at least 0.9, where 1 is the maximum; inconclusive = response in the unintended direction; inactive = score below 0.9.

Cellular tumor antigen p53 (Homo sapiens), sequence (P04637 whole entry, looked up): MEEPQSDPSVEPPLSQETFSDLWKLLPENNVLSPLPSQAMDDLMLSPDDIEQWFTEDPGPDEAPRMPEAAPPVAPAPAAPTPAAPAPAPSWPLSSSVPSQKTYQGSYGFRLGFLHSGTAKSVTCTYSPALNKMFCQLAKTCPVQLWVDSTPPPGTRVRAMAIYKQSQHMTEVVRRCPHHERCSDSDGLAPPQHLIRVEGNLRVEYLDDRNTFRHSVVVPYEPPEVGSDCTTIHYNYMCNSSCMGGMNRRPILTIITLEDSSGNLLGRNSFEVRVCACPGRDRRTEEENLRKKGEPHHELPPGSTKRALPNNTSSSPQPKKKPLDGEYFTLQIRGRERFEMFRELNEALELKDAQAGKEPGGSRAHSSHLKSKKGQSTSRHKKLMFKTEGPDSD

As to `c1ccc(-c2ccccn2)nc1`, the outcome in [1], in assay [2], in assay [3], in assay [4], in assay [5] and in assay [6] was inactive. In assay [7], the result was inactive.

As for `C[C@]12CCC(=O)C=C1CC[C@@H]1[C@@H]2C(=O)C[C@@]2(C)[C@H]1CC[C@]2(O)C(=O)CO`, the call in assay [1], in [2], in [8], in assay [3], in assay [4] and in assay [5] was inactive. The call in assay [6] and in [7] was inactive.

With `COc1c2ccoc2cc2oc(=O)ccc12`, the call in assay [9], in assay [2], in assay [4], in assay [5] and in assay [7] was inactive.

Regarding `CCc1nccnc1C`, the result in [9], in assay [2], in [4] and in [6] was inactive.

Consider `O=C(O)c1ccccc1Nc1cccc(C(F)(F)F)c1`, for which the result in assay [1], in [2], in [8], in assay [3], in assay [5] and in assay [6] was inactive. For the same compound, the outcome in assay [7] was inactive. The AC50 in assay [2] was 19.9 µM (active); in [4], 22.7 µM (active) and 23 µM (active); in assay [5], 46.1 µM (active); in assay [7], 39.5 µM (active).

Turning to `O=C1OC(=O)c2cc(Oc3ccc4c(c3)C(=O)OC4=O)ccc21`, the outcome in [1], in assay [2], in assay [8], in [3], in assay [4] and in [6] was inactive. Moreover, in [7], the result was inactive.

Regarding `COc1ccc(-c2coc3cc(O)ccc3c2=O)cc1`, the compound was classed as inactive in assay [9], in assay [8], in [3], in [4] and in assay [6].

Regarding `C[C@]12C=CC(=O)C=C1CC[C@@H]1[C@@H]2[C@@H](O)C[C@@]2(C)[C@H]1CC[C@]2(O)C(=O)CO`, the compound was classed as inactive in assay [1], in assay [2], in assay [8], in assay [3], in [4] and in assay [5]. In [7], the result was inactive.

Take `C/C=C\C/C=C/CCCCCCCCOC(C)=O`: the compound was called inactive in assay [1], in [2], in assay [8], in [3], in assay [4] and in assay [5]. The compound was classed as inactive in [6] and in [7].

On to `CCN(CC#N)c1cccc(C)c1`, for which the result in [9], in [2], in assay [4], in assay [5] and in assay [7] was inactive.

For the compound `C=C(C)[C@@H]1CCC2=CCC[C@@H](C)[C@]2(C)C1`, the result in [9], in [2], in assay [4], in [5] and in assay [7] was inactive.

For the compound `ON(Cc1ccccc1)Cc1ccccc1`, the compound was classed as inactive in assay [9], in [2] and in assay [6].

As to `Nc1ccc(Cl)cc1Cl`, the outcome in assay [1], in assay [2], in assay [8], in assay [4], in [5] and in assay [7] was inactive.

With `CC(=O)Nc1ccc2c(c1)Cc1cc(NC(C)=O)ccc1-2`, the outcome in [1], in [2], in assay [8], in [3], in assay [4] and in assay [5] was inactive.

With `Cc1cnc(NC(=O)C2=C(O)c3ccccc3S(=O)(=O)N2C)s1`, the outcome in assay [9], in [2], in assay [3], in assay [5] and in assay [7] was inactive.

As for `COC(=O)c1sccc1S(N)(=O)=O`, the call in assay [9], in assay [2], in assay [4], in assay [5] and in assay [7] was inactive.

For `C[Si](C)O[Si](C)(C)O[Si](C)(C)O[Si](C)C`, the call in assay [9], in assay [3] and in assay [6] was inactive.

In the case of `C=CCOCC(O)CCl` (stereo not drawn), the compound was classed as inactive in [9], in assay [2], in [5], in assay [6] and in [7].

With `c1ccc(CNCc2ccccc2)cc1`, the compound was classed as inactive in assay [9], in [2] and in assay [4].

In the case of `Cc1cc(=O)n(-c2ccccc2)n1C`, the compound was called inactive in assay [1], in assay [2], in assay [3], in assay [4], in assay [5] and in assay [6]. The result in assay [7] was inactive.

With `COc1cc(NC(=O)CC(C)=O)c(OC)cc1Cl`, the AC50 in assay [1] was 18.8 µM (active); in assay [4], 31 µM (active). The result in [1], in assay [2], in assay [4], in [5], in assay [6] and in assay [7] was inactive.

Consider `CCN(Cc1cccc(S(=O)(=O)O)c1)c1ccc(C(=C2C=CC(=[N+](CC)Cc3cccc(S(=O)(=O)[O-])c3)C=C2)c2ccccc2)cc1`, for which the compound was classed as inactive in assay [9], in assay [4], in [5] and in [7].

For the compound `O=C(/C=C/C=C/c1ccc2c(c1)OCO2)N1CCCCC1`, the result in assay [1], in [2], in assay [8], in assay [4], in [5] and in assay [7] was inactive.

As for `CC(C)(Oc1ccc(C2CC2(Cl)Cl)cc1)C(=O)O` (stereo not drawn), the result in [1], in [2], in assay [8], in [3], in assay [4] and in assay [5] was inactive. Also, the compound was classed as inactive in [6] and in assay [7].

Regarding `Nc1ccc(N)c(Cl)c1`, the call in assay [1], in [2], in assay [4], in assay [5], in assay [6] and in assay [7] was inactive. Moreover, the AC50 is 68.3 µM (active) in [2], 76.2 µM (active) in assay [3], 75.2 µM (active) in [5] and 72.1 µM (active) in [7].

For `c1ccc2c(c1)ccc1cc3c(ccc4ccccc43)cc12`, the call in [10] was inactive.

For the compound `O=C(c1ccccc1)c1ccc(O)c(O)c1O`, the compound was called inactive in [10].
